ELG1 repair inh – inhibitors of ELG1-dependent DNA repair in HEK293T cells; HEK293T ELG1-luciferase reporter, luminescence, 16 h; DNA damage induced by 5-fluorouridine; Potency, µM (doses to about 46.1 µM), without a hit: at the highest dose activity change, negative = inhibition, hits mostly inhibitors; hit rate 2.3% among 330,000; further: on the % scale 0 is the no-effect control and ±100 the full control effect; nearly all actives have a fitted effect of over 55% in size
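Luminescence from the luciferase reporter, measured 30 min after ONE-Glo reagent at room temperature, was the read-out. Beforehand, 2,000 cells per well were exposed for 16 hr at 37 °C to 5-fluorouridine together with compound or vehicle.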
NPC1 prom act – activators of NPC1 promoter | Huh7 NPC1 promoter luciferase reporter, 24 h | Potency, µM (doses to about 9.22 µM), without a hit: at the top dose activation, actives largely listed as activators | hit rate 2.4% among 320,000; further: % of control where 0% means no effect; nearly all actives have a fitted effect of over 60% in size
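Stable NPC1-promoter luciferase Huh7 line; cpd (DMSO) 24 h, 37 °C, 5% CO2; Amplite luciferase reagent 10 min RT; luminescence readout. qHTS format.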
FLuc modulator – counter-screen for miR-21 project: firefly luciferase inhibitors or activators. P08659. hit rate 6.9% among 360,000. purified FLuc, Km substrates, luminescence inhibition. Potency, µM (top dose mostly 57.5 µM), for the others: top-dose activity change, negative = inhibition, most hits filed as inhibitors;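 further: plate controls were vehicle for no effect and reference inhibitor for full effect; nearly all actives have a fitted effect of over 55% in size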
Target sequence (P08659 whole entry, looked up): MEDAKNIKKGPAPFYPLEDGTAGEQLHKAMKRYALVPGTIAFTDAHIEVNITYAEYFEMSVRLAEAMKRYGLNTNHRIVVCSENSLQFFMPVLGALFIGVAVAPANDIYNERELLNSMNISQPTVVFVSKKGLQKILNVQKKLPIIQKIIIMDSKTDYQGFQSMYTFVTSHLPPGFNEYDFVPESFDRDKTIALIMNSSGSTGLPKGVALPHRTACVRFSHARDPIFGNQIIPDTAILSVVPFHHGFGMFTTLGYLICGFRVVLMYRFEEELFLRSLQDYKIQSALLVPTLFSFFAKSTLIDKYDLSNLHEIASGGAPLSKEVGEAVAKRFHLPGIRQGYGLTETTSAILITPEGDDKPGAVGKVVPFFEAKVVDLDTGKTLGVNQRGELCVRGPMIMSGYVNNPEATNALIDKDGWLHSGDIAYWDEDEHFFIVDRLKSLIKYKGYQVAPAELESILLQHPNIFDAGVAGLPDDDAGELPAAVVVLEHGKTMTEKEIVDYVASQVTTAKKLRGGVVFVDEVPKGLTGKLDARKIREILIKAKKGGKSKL
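Biochemical qHTS of compounds, final roughly 60 µM downward over six points, against 10 nM purified firefly luciferase using Km concentrations of substrates (10 uM D-luciferin, 10 uM ATP) in Tris acetate pH 7.5 buffer; luminescence output.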
SMN2 splice up – SMN2 splice variant enhancement; HEK293 SMN2-luciferase splicing reporter, luminescence, 30-36 h; Potency, µM (top dose mostly 46.1 µM), for the others: top-dose activity change, positive = activation, usual class: activators; hit rate 2.8% among 210,000; AID 1458; further: % of control where 0% means no effect; nearly all actives have a fitted effect of over 55% in size
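HEK293 cells carry an SMN2 […]–luciferase reporter in which exon 7 inclusion puts luciferase in frame. Cells were plated 10-12 h before compound addition, then incubated 30-36 h at 37C. ONE-Glo luminescence was read; sodium butyrate at 4.5 mM final served as control.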
ELG1 genotoxic – genotoxicity induction in ELG1-luciferase HEK293T cells; HEK293T ELG1-luciferase reporter, luminescence, 16 h; Potency, µM (top dose mostly 46 µM), inactives show at the highest dose activity change, positive = activation, hits mostly activators; hit rate 1.3% among 330,000; AID 504466; further: % of control where 0% means no effect; nearly all actives have a fitted effect of over 60% in size
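DMSO vehicle served as control against compound-treated ELG1-luciferase HEK293T cells; exposure lasted 16 hr at 37 °C and 5% CO2, followed by ONE-Glo luminescence detection after 30 min.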
Rab9 promoter act – Rab9 promoter activation; Huh7 Rab9 promoter-luciferase reporter, luminescence, 24 h; Potency, µM (titrated, usually from 9.22 µM), without a hit: at the highest dose activation, negative = inhibition, usual class: activators; hit rate 2.8% among 320,000; further: % of control where 0% means no effect; nearly all actives have a fitted effect of over 60% in size
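Huh7 cells stably carrying a Rab9 promoter-luciferase reporter, 1500 cells per well in OP-MEM I with 10% FBS, treated with compound 24 hours at 37C. Luciferase activity read by luminescence after 10 minutes with Amplite reagent.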
Active calls of the source: *; ! = not confirmed by another sample. An excerpt weighted towards active compounds, which were near 9.4% of everything screened. The call rests on the fitted dose curve; in most records, active means well fitted curve in the direction sought with a large enough effect; inconclusive means small, poorly fitted or top-dose-only effect, or another doubt; inactive means no such curve, though single readings can be large; an effect the other way counts as inactive or inconclusive. Potency means the concentration at half of the fitted maximal effect.

Screening COc1cc(/C=N/Nc2ccccc2[N+](=O)[O-])ccc1OC(=O)c1ccccc1F returned ELG1 repair inh inconclusive, NPC1 prom act 4µM*, FLuc modulator 9.5µM*, SMN2 splice up 6.3µM*, ELG1 genotoxic 2.6µM* and Rab9 promoter act 3.2µM*.
`CCOc1ccc(OCc2ccc(C(=O)N3CCCC(C)C3)cc2)cc1` (stereo not drawn) gave ELG1 repair inh inconclusive, NPC1 prom act 4µM*, FLuc modulator 13µM*, SMN2 splice up 10µM*, ELG1 genotoxic inconclusive and Rab9 promoter act 2µM*.
COc1ccc(OC)c(C2CC(c3c(-c4ccccc4)c4cc(Cl)ccc4[nH]c3=O)=NN2S(C)(=O)=O)c1 (stereo not drawn) was read as ELG1 repair inh 5.2µM*, NPC1 prom act -1%, FLuc modulator 0%, SMN2 splice up -6%, ELG1 genotoxic -7% and Rab9 promoter act 1%.
Screening CN1CCc2cc(NC(=O)Nc3cccnc3)ccc21 returned NPC1 prom act 9.2µM*, SMN2 splice up inconclusive and Rab9 promoter act inconclusive.
`Cc1cc(C)cc(-n2cnc3cc(C(=O)NC4CCCCCC4)ccc32)c1` gave FLuc modulator -11%.
For COCC(=O)Nc1c(C(=O)Nc2ccc3c(c2)OCO3)oc2ccccc12 the results were ELG1 repair inh inconclusive, NPC1 prom act 3.5µM*, FLuc modulator -6%, ELG1 genotoxic inconclusive and Rab9 promoter act 3.2µM*.
`Cc1ccc(C)c(CN2C(=O)c3ccccc3S(=O)(=O)c3ccc(C(=O)N4CCN(c5ccccn5)CC4)cc32)c1` gave FLuc modulator -3% and SMN2 splice up inconclusive.
`CCn1nc(C(=O)Nc2ccc(S(=O)(=O)Nc3nccs3)cc2)c2ccccc2c1=O` gave ELG1 repair inh 1%, NPC1 prom act 0%, FLuc modulator 4%, SMN2 splice up 14µM*, ELG1 genotoxic 5% and Rab9 promoter act 1%.
O=c1cc(-c2cccs2)oc2ccc(Cl)cc12 was read as ELG1 repair inh inconclusive, NPC1 prom act 3.2µM*, FLuc modulator 4.8µM*, ELG1 genotoxic inconclusive and Rab9 promoter act 3.2µM*.
COc1cccc(/C=C/C(=O)OCC(=O)c2c[nH]c3ccccc23)c1OC was read as ELG1 repair inh 16µM*, NPC1 prom act -2%, FLuc modulator -11%, SMN2 splice up -15%, ELG1 genotoxic 0% and Rab9 promoter act 1%.
For c1c2c(cc3sc(N4CCCCC4)nc13)OCO2 the results were ELG1 repair inh inconclusive, NPC1 prom act 0.4µM*, FLuc modulator 0.67µM*, SMN2 splice up 3.2µM*, ELG1 genotoxic inconclusive and Rab9 promoter act 0.32µM*.
Screening CCOC(=O)c1ccc(NC(=O)CSc2nc3c(c(=O)n2CC)SC(C)C3)cc1 (stereo not drawn) returned ELG1 repair inh inconclusive, NPC1 prom act -2%, FLuc modulator -1%, SMN2 splice up -36%, ELG1 genotoxic -12% and Rab9 promoter act -1%.
`O=C(CCCCn1c(=O)c2ccccc2n(CC(=O)Nc2ccc(F)cc2F)c1=O)NCCc1ccccc1` gave FLuc modulator -2% and SMN2 splice up 8%.
Screening O=C(Nc1ccc(-c2cn3ccsc3n2)cc1)C1COc2ccccc2O1 (stereo not drawn) returned ELG1 repair inh -6%, NPC1 prom act inconclusive, FLuc modulator 27µM*, SMN2 splice up 9%, ELG1 genotoxic -1% and Rab9 promoter act 3.2µM*.
COc1ccc(-n2ccnc(NCc3ccccc3OC)c2=O)cc1 was read as FLuc modulator 5%.
`CCOc1cccc2cc(C(=O)NCc3ccc(OC)cc3)c(=N)oc12` gave ELG1 repair inh 3%, NPC1 prom act 0%, FLuc modulator -5%, ELG1 genotoxic inconclusive and Rab9 promoter act 1%.
`Cc1nn(-c2ccc(F)cc2)c(Cl)c1/C=N/NC(=O)c1cccc(S(=O)(=O)N2CCCC2)c1` gave ELG1 repair inh 0%, NPC1 prom act -5%, FLuc modulator 5%, SMN2 splice up -26%, ELG1 genotoxic 14% and Rab9 promoter act -8%.
Screening COc1ccccc1NC(=O)Cn1cnc2sc(C(=O)Nc3cc(OC)c(OC)c(OC)c3)c(C)c2c1=O returned ELG1 repair inh 8.2µM*, NPC1 prom act 0%, FLuc modulator 0%, ELG1 genotoxic -3% and Rab9 promoter act 2%.
Screening Cc1ccc(C(=O)COC(=O)c2ccc(Br)o2)cc1C returned ELG1 repair inh inconclusive, NPC1 prom act 2%, FLuc modulator 11µM*, SMN2 splice up 10%, ELG1 genotoxic 4% and Rab9 promoter act 16%.
O=C(Nc1cccc(NC(=O)c2ccccc2Cl)c1)c1ccc(F)cc1 was read as ELG1 repair inh -20%, NPC1 prom act 2%, FLuc modulator inconclusive, ELG1 genotoxic -1% and Rab9 promoter act -2%.
Screening O=C(CSc1nnc(-c2ccc(O)cc2)o1)Nc1cccc(O)c1 returned ELG1 repair inh inconclusive, NPC1 prom act 13%, FLuc modulator inconclusive, ELG1 genotoxic inconclusive and Rab9 promoter act -1%.
`COc1ccc2c(c1)CCc1c-2nc2ccccc2c1N1CCOCC1` gave ELG1 repair inh 6%, NPC1 prom act 1%, FLuc modulator 5.4µM*, ELG1 genotoxic 4% and Rab9 promoter act 17%.
`CCN(c1ccccc1)c1ncnc2c1cnn2-c1ccccc1` gave ELG1 repair inh inconclusive, NPC1 prom act inconclusive, FLuc modulator 19µM*, SMN2 splice up -59%, ELG1 genotoxic 21µM* and Rab9 promoter act inconclusive.
Cc1ccc(/C=C/C(=O)Nc2nc3ccccc3[nH]2)cc1 was read as ELG1 repair inh inconclusive, NPC1 prom act 3.2µM*, FLuc modulator inconclusive, SMN2 splice up 10µM*, ELG1 genotoxic 10µM* and Rab9 promoter act 1.8µM*.
Screening Cc1c2cnn(-c3ccccc3)c(=O)c2c(C)n1CCCC(=O)Nc1cccc(F)c1 returned FLuc modulator 2% and SMN2 splice up -12%.
`N#Cc1c(NC(=O)c2ccccc2)sc2c1CCC2` gave ELG1 repair inh inconclusive, NPC1 prom act inconclusive, FLuc modulator 2.7µM*, SMN2 splice up 2.2µM*, ELG1 genotoxic 2.9µM* and Rab9 promoter act 0.63µM*.
Screening Cc1ccccc1OCCC(=O)Nc1ccc2c(C)cc(=O)oc2c1 returned ELG1 repair inh 3%, NPC1 prom act -4%, FLuc modulator 3%, ELG1 genotoxic 21% and Rab9 promoter act 15%.
For CN1CCN(c2ncc3nc(-c4ccc(Cl)cc4)c(=O)n(CCC#N)c3n2)CC1 the results were SMN2 splice up -27%.
For CCc1ccc(NC(=O)c2cnc3n(c2=O)CCS3)cc1 the results were ELG1 repair inh inconclusive, NPC1 prom act 29%, FLuc modulator 9.5µM*, SMN2 splice up 26%, ELG1 genotoxic 9.2µM* and Rab9 promoter act 4µM*.

Compound activity: PubChem BioAssay, National Center for Advancing Translational Sciences (NCATS)
